# Experimental data from PubChem BioAssay (NCATS).
# Records with an inconclusive call do not appear. Calls of active or inactive are those of the source. Unless noted, calls come from the whole dose curve; as a rule, active = well fitted curve in the direction sought with a large enough effect; inconclusive = small, poorly fitted or top-dose-only effect, or another doubt; inactive = no such curve, though single readings can be large; an effect the other way counts as inactive or inconclusive.
# Key:
# [1] = qHTS profiling of the MIPE4 collection as inhibitors of Plasmodium falciparum (DD2) proliferation (AID 743345; call rule not given here); conditions: P. falciparum Dd2 in erythrocytes, SYBR Green DNA, 72 h; at 28.5 µM (top of the series) unless noted
# Method in brief: (§1)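 Parasite DNA was quantified by SYBR Green I fluorescence (ex 485, em 535 nm) after overnight lysis in saponin/Triton buffer at room temperature. Cultures at 0.3% parasitemia and 2.5% hematocrit were first exposed to compound for 72 h at 37 C; signals were normalised to artemisinin (0.29 uM) and vehicle wells.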
# [2] = High-throughput drug toxicity screening in the BPDCN cell line Gen2.2 (AID 1224824; call rule not given here;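 note: cells exposed to compounds for 48 h before reading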); conditions: Gen2.2 BPDCN cells; at 45.8 µM (top of the series) unless noted
# Method in brief: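 CellTiter-Glo luminescence after 48 h compound exposure of Gen2.2 cells; percent activity set with DMSO as 100% and bortezomib (9.2 uM final) as 0%. Cells seeded at 500 per well, RPMI + 10% FBS, 37 °C.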
# [3] = High-throughput drug toxicity screening in the BPDCN cell line Cal-1 (AID 1224825; call rule not given here); conditions: Cal-1 BPDCN cell viability, qHTS; at 45.8 µM (top of the series) unless noted
# Method in brief: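 CellTiter-Glo luminescence after 48 h compound exposure; percent activity scaled with DMSO as 100% and bortezomib (9.2 uM final) as 0%. Cal-1 cells seeded at 500/well in RPMI, 10% FBS, no phenol red.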
# [4] = qHTS assay for measurement of the activity of small molecule inhibitors on Zika virus induced Caspase-3 activity in human iPSC derived neural progenitor cells (hNPCs) (AID 1224857); note: % of control where 0% means no effect; nearly all actives have a fitted effect of over 65% in size
# Method in brief: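 hNPCs seeded 350 cells/well, cultured 16–20 h; compounds added 1 h before ZIKV (2 FFU/cell), 37 C 6 h. Caspase-Glo 3/7 luminescence after 30 min RT; % inhibition from induction scaled to uninfected (0%) and infected (100%) wells.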
# [5] = qHTS assay for measurement of the activity of small molecule inhibitors on Zika virus induced Caspase-3 activity in human astrocytoma cells (AID 1224859);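 note: plate controls were ZIKV-infected untreated cells for no effect and uninfected cells for full effect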
# Method in brief: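 Luminescence read-out (Caspase-Glo 3/7, 30 min RT) of caspase activity in SNB-19 cells infected 6 h with ZIKV, 2 FFU/cell, after 1 h compound pretreatment; % inhibition from induction normalised to uninfected (0%) and infected (100%) wells.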
# [6] = qHTS Screen of the MIPE 4.0 Collection Against Ewings Sarcoma (TC32) (AID 1259256); note: nearly all actives have a fitted effect of over 45% in size; note: potency is the fitted concentration of half-maximal effect
# Method in brief: (§2)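 Dose series incubated 48 h with cells in RPMI plus 5% FBS, glutamine and penicillin/streptomycin; cell viability then quantified via CellTiter-Glo.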
# [7] = qHTS assay to identify small molecule inhibitors of chordoma cells - UCH-1 (AID 1259355); note: nearly all actives have a fitted effect of over 55% in size; note: potency is the fitted concentration of half-maximal effect
# Method in brief: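 Screening used approved and investigational drugs in 15-point titration against 800 seeded cells per well. A fixed combination of auranofin with camptothecin, doxorubicin, rubitecan and topotecan followed compound addition, and growth was scored by CellTiter-Glo after 48hr.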
# [8] = qHTS assay to identify small molecule inhibitors of chordoma cells - UCH-2 (AID 1259356); note: % is set by controls: 0 for no effect and ±100 for the full control effect
# [9] = qHTS profiling of the MIPE4 collection as inhibitors of Plasmodium falciparum (3D7) proliferation (AID 743344; call rule not given here;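 note: scaled between DMSO vehicle wells and 0.29 µM artemisinin as full inhibition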); conditions: P. falciparum 3D7 in erythrocytes, SYBR Green DNA fluorescence, 72 h; at 28.5 µM (top of the series) unless noted
# Method in brief: as §1
# [10] = qHTS profiling of the MIPE4 collection as inhibitors of Plasmodium falciparum (HB3) proliferation (AID 743347; call rule not given here;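 note: plate controls were DMSO vehicle wells for no effect and artemisinin wells for full effect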); conditions: P. falciparum HB3 in erythrocytes, SYBR Green DNA, 72 h; at 28.5 µM (top of the series) unless noted
# Method in brief: as §1
# [11] = qHTS Screen of the MIPE 4.0 Collection Against Ewings Sarcoma (TC71) (AID 1259253); note: nearly all actives have a fitted effect of over 40% in size; note: potency is the fitted concentration of half-maximal effect
# Method in brief: as §2
# [12] = qHTS Screen of the MIPE 4.0 Collection Against Ewings Sarcoma (RDES) (AID 1259252);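 note: 100% = DMSO-treated cells and 0% = medium-only wells without cells; nearly all actives have a fitted effect of over 35% in size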
# Method in brief: as §2
# [13] = qHTS profiling of the MIPE4 collection as inhibitors of Plasmodium falciparum (DD2) proliferation (Rep 2) (AID 743346; call rule not given here); conditions: P. falciparum Dd2 in erythrocytes, SYBR Green DNA, 72 h; at 28.5 µM (top of the series) unless noted
# Method in brief: as §1
# [14] = qHTS Screen of the MIPE 4.0 Collection Against Ewings Sarcoma (EW8) (AID 1259255); note: nearly all actives have a fitted effect of over 35% in size; note: potency is the fitted concentration of half-maximal effect;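 for viability: 100% = DMSO-treated cells and 0% = medium-only wells without cells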
# Method in brief: as §2
SMILES,"parasite growth remaining, % of DMSO control (lower = more inhibition) [1]","cell viability, % of control (lower = more cytotoxic) [2]",viability (% of control) [3],Potency [4],Potency [5],Potency [6],Potency [7],outcome [8],"parasite growth, % of DMSO control [9]","growth, % of control [10]",Potency [11],Potency [12],"parasite growth, % of control (lower = inhibition) [13] [%]",Potency [14]
O=c1[nH]cc(F)c(=O)[nH]1,18.8%,118%,29.1%,inactive,inactive,9.35 µM (active),inactive,inactive,,,,,,
CN1CCC(=C2c3ccccc3C=Cc3ccccc32)CC1,36%,106%,35%,inactive,,,,inactive,15%,12.5%,16.6 µM (active),,,
COc1cc2nc(N3CCN(C(=O)C4COc5ccccc5O4)CC3)nc(N)c2cc1OC (centres undefined),9.25%,14.1%,8.05%,inactive,,,inactive,inactive,5.44%,2.34%,16.6 µM (active),inactive,,
Cc1cc(C(C)(C)C)c(O)c(C)c1CC1=NCCN1,95.8%,97.9%,110%,inactive,inactive,,,inactive,80.6%,98.3%,,,68.6,
CC(C)(Oc1ccc(C2CC2(Cl)Cl)cc1)C(=O)O (centres undefined),105% [at 57.5 µM],77.7% [at 92.2 µM],9.42% [at 92.2 µM],inactive,,42.9 µM (active),inactive,inactive,107% [at 57.5 µM],81.2% [at 57.5 µM],,,,7.62 µM (active)
CN(C)CCOC(c1ccccc1)c1ccccc1,39.2%,136%,38.8%,inactive,inactive,,,inactive,90.6%,100%,,,41.2,inactive
C[C@@H]1CC(=O)NN=C1c1ccc(NN=C(C#N)C#N)cc1,6.4%,7.71%,5.81%,inactive,,20.9 µM (active),inactive,inactive,8.76%,9.14%,29.6 µM (active),,,20.9 µM (active)
CC#C[C@]1(O)CC[C@H]2[C@@H]3CCC4=CC(=O)CCC4=C3[C@@H](c3ccc(N(C)C)cc3)C[C@@]21C,45.8%,6.18%,5.97%,inactive,,0.264 µM (active),,inactive,7.43%,6.33%,0.264 µM (active),,,0.418 µM (active)
Clc1ccccc1C(c1ccccc1)(c1ccccc1)n1ccnc1,6.19%,52.9%,74%,inactive,,,inactive,inactive,4.91%,5.57%,20.9 µM (active),,11,
C[C@](N)(Cc1ccc(O)c(O)c1)C(=O)O,80%,46.6%,66%,,inactive,inactive,inactive,inactive,73.9%,86%,inactive,,77.2,inactive
CCOC(=O)C(C)(C)Oc1ccc(Cl)cc1,103%,163%,22.1%,,inactive,inactive,inactive,inactive,92.7%,104%,inactive,,,
CC1(C)O[C@H]2CC(=O)OC[C@]23[C@H]2CC[C@@]4(C)[C@H](c5ccoc5)OC(=O)[C@H]5O[C@]54[C@]2(C)C(=O)C[C@@H]13,122%,131%,118%,,,inactive,inactive,inactive,86.6%,107%,inactive,,,inactive
Cc1ccc(C(=O)Nc2ccc(S(=O)(=O)O)c3cc(S(=O)(=O)O)cc(S(=O)(=O)O)c23)cc1NC(=O)c1cccc(NC(=O)Nc2cccc(C(=O)Nc3cc(C(=O)Nc4ccc(S(=O)(=O)O)c5cc(S(=O)(=O)O)cc(S(=O)(=O)O)c45)ccc3C)c2)c1,75.7%,58.9%,102%,,inactive,,inactive,inactive,19.9%,66.1%,inactive,,23.2,inactive
CC12CC3CC(C)(C1)CC(N)(C3)C2,23.6%,26.5%,17.7%,,,inactive,,inactive,176%,512%,inactive,inactive,122,inactive
CS(=O)(=O)Nc1ccc([N+](=O)[O-])cc1Oc1ccccc1,94.3%,111%,17%,,,14.8 µM (active),inactive,inactive,87.3%,92.7%,16.6 µM (active),,,16.6 µM (active)
NC12CC3CC(CC(C3)C1)C2,72%,60.9%,9.3%,,inactive,,inactive,inactive,11.2%,4.58%,26.4 µM (active),,25.9,
CCN1CCCC1CNC(=O)c1cc(S(=O)(=O)CC)c(N)cc1OC (centres undefined),99.9%,143%,55.1%,,,,,,93.7%,101%,inactive,,50.9,20.9 µM (active)
NCCCCCC(=O)O,91.3%,140%,130%,,inactive,,inactive,inactive,417%,708%,,,118,inactive
CN1CCN2c3ccccc3Cc3ccccc3C2C1 (centres undefined),60.5%,83.4%,91.5%,,,,inactive,inactive,56.9%,99.7%,16.6 µM (active),,,
OCCN1CCN(CCCN2c3ccccc3Sc3ccc(C(F)(F)F)cc32)CC1,10.5%,85.8%,6.77%,,inactive,23.5 µM (active),31.6 µM (active),,7.22%,10.5%,,,23.4,
C[C@H]1c2cccc(O)c2C(O)=C2C(=O)[C@]3(O)C(O)=C(C(N)=O)C(=O)[C@@H](N(C)C)[C@@H]3[C@@H](O)[C@@H]21,28.6%,12.3%,19.9%,,inactive,inactive,inactive,inactive,6.81%,12.4%,,,,
NCCc1cnc[nH]1,101%,166%,99.6%,,inactive,inactive,inactive,inactive,95.8%,108%,,,,inactive
